Where a chain is given by its changes, count along the chain named. The full ranking holds about 5,800 sequences; the median of “enrichment r” is about 0.54, and the highest 2% start at about 16. The sample holds the highest values, similar sequences and a random draw of the others, so the mix is not that of the screen.

Here are results for 25 molecules from article PMC12136788.

B1: ENSG00000145990:stop:overlap|stop_codon|ENSG00000145990|stop_codon|NA|stop_codon (ssRNA)
RNA: GGGAGUUCUACAGUCCGACGAUCUGAGCCCCGCCUACCUGAUCAGCGAGGCCAUGCGCCGCAGCAGGAUGUCCCUCUACUGUUAGCACAGAUUGAGAACCUCGGGGACUUGAGCCUUCUGCAGGGGAUGUCCACAGAGAGGGACAACAGAGGAUUGAGCAUCA
B2: chr9:124811826:124811928:+|3pUTR|ENSG00000185585|msi1|FALSE|unique (ssRNA)
RNA: GGGAGUUCUACAGUCCGACGAUCAAGAAAUUUUCUAGCCCAACUCCCUGUUUCAUGAAAGAGAAAAGAGGCUCAGAAAAGUUUAGAGAGCAGCUCAGUGUCACACUGGGAGCUGGGCACAGCCGAUCUCCUUCCAGAAGGGUUCAACAGAGGAUUGAGCAUCA
B3: chr4:110049619:110049852:-|3pUTR|ENSG00000170522|msi1|total|mutant (ssRNA)
RNA: GGGAGUUCUACAGUCCGACGAUCUUGUUCAAUGUGACAUAACCGUAUUAUAAUUGGUUAAGCCGCUUAAUGAUCCGGCAAACCCGAUGAAAAGAUCCGGGGCUUCCACACUGCACCGAUUACACGCACACCGCCACGCAUACACAACAGAGGAUUGAGCAUCA
B4: chr6:53267885:53267986:-|3pUTR|ENSG00000012660|msi1_unk|total|mutant (ssRNA)
RNA: GGGAGUUCUACAGUCCGACGAUCUUUAAUGUAAAUCUAACCGUACUUGUAAUUUCUUUCUGCUCCGAAUCUAAAGAUGUGUUCCGAACCUCUUGUUUAAAAAUAACCGACUGCUUAUCAUAAAAUCACAUCUCACACAUUUGACAACAGAGGAUUGAGCAUCA
B5: chr6:53267885:53267986:-|3pUTR|ENSG00000012660|msi1_unk|FALSE|overlapping (ssRNA)
RNA: B4 RNA with C40U, C41A, C64U, C65A, C83U, C84A, C106U, C107A
B6: chr4:110049619:110049852:-|3pUTR|ENSG00000170522|msi1|FALSE|unique (ssRNA)
RNA: GGGAGUUCUACAGUCCGACGAUCUUGUUCAAUGUGACAUAAUAGUAUUAUAAUUGGUUAAGUAGCUUAAUGAUUAGGCAAACUAGAUGAAAAGAUUAGGGGCUUCCACACUGCAUAGAUUACACGCACAUAGCCACGCAUACACAACAGAGGAUUGAGCAUCA
B7: chr9:14618660:14618761:-|3pUTR|ENSG00000175893|msi1|FALSE|unique (ssRNA)
RNA: GGGAGUUCUACAGUCCGACGAUCUUAGCUUUCCACAGGGAUUUCUUGAAAUGCUUUUGUUAUUAAACUCAAAAGGCAGUGAUUAGGAUGAAAUAAUUGUACAUAAUUUAUUUUAGUACUGACAGUGUUACAGAUUCUAAUUUACAACAGAGGAUUGAGCAUCA
B8: chr2:171983412:171983537:+|3pUTR|ENSG00000128708|unk|FALSE|unique (ssRNA)
RNA: GGGAGUUCUACAGUCCGACGAUCUGAUGACUUUAAUUUUAAAAUCUUGUGACAUUUUGCUUAUACUAAAAGUUAUCUAUCUUUAGUUGAAUAUUUUCUUUUGGAGAGAUUGUAUAUUUUAAAAUACUGUUUAGAGUUUAUGAGCAACAGAGGAUUGAGCAUCA
B9: ENSG00000198589:be:win_4601|CDS|ENSG00000198589|bound_else_gene|NA|bound_elsewhere_windowed (ssRNA)
RNA: GGGAGUUCUACAGUCCGACGAUCUGGCAGUAGUAUACUUUAUCUCUGUUCUUAUGGUCUCCAAGUACAGAGACAUUUUGGAACCCCAAAAUGAAAGGCAUAGCCAGUCAUGUACAGAAACUGGCAGUGAAAAUGAGAAUGUAUCAACAGAGGAUUGAGCAUCA
B10: chr4:17843545:17843646:+|3pUTR|ENSG00000109805|msi1|total|mutant (ssRNA)
RNA: GGGAGUUCUACAGUCCGACGAUCCUGUGCGCUUCCACGUUACUUUGGCCUGUAUUAAAGCAGCCGAGCAGCAUCAGUUAUUACCGUCCAGAAAAAGUGUGCAUCAGUCAGUCACACAGAUUUAUCACAAUCUGAGGUGGGCCUCAACAGAGGAUUGAGCAUCA
B11: chr8:22006149:22006250:+|3pUTR|ENSG00000130227|msi1|total|mutant (ssRNA)
RNA: GGGAGUUCUACAGUCCGACGAUCGAAUGUAUGAACUGGAGGAAGUUACUACAGUGGAAGGGUUCUUAAUAACAAGGUCUACCCCGCAUGAAGUAUUUAACAUUCUCCCAUCCCUUAAAAAAUAUACAUUUUUAUAAAAUGAAACAACAGAGGAUUGAGCAUCA
B12: chr6:145799413:145799514:-|3pUTR|ENSG00000118496|msi1|total|mutant (ssRNA)
RNA: GGGAGUUCUACAGUCCGACGAUCUUAUCUCACAUACUUACAACUCAACACACAGAGUGACCAUGUGCAGCUUUCUUUUUUGUCCGAUGCCACAUCCGAAGACUCAUCGCAGUGUGUUAUAUGACAGGACAAAGCAAAAACAAACAACAGAGGAUUGAGCAUCA
B13: chr11:46383557:46383658:+|3pUTR|ENSG00000110492|msi1_unk|FALSE|overlapping (ssRNA)
RNA: GGGAGUUCUACAGUCCGACGAUCCCACGCCCUCCCUCUCCCAGGCCCGAGAUGUGACCCACCAGUGCCUUCUGUCUGCUCGUUAGCUUUAAUCAAUCAUGCCCUGCCUUGUCCCUCUCACUCCCCAGCCCCACCCCUAAGUGCCAACAGAGGAUUGAGCAUCA
B14: chr10:92030471:92030572:+|3pUTR|ENSG00000095564|unk|total|mutant (ssRNA)
RNA: GGGAGUUCUACAGUCCGACGAUCUAUUUUUUUAUUAACUAUUUAUUUGCCCGUUCCAUAAACCAGCUCUUUAACACCGCUUACCGUAAUUGAUAUUUUCUCCGAAUAAGUACAGAGCAAUAUAUCAUUAAAGGGCUAUGAAGGCAACAGAGGAUUGAGCAUCA
B15: chr13:32776882:32776983:+|3pUTR|ENSG00000083642|unk|total|mutant (ssRNA)
RNA: GGGAGUUCUACAGUCCGACGAUCAAAGUGUUUUGAAUUGUGUCUUAAUCUCUCCAUAUUCAACUAUUCUUCAUUUACAACAACCGUGACACCAGUAAUUAUGAGAGGCUGUCAUAUAUCAAAGCAGCUCAGGUGGGAUCAACACAACAGAGGAUUGAGCAUCA
B16: chr4:124666837:124666938:-|3pUTR|ENSG00000151458|msi1|total|mutant (ssRNA)
RNA: GGGAGUUCUACAGUCCGACGAUCAAUGAUUUCUUGGCAGUUUAAAAAAAAUAUUUUACCGCCGUUCCGGGAGCUGCUUUAAGCCGUUUAAAUCUGGAUUUUCCCAGCCGAAUUCUUCUCAUCUCUGGCUAAACAUGUCAGAACCAACAGAGGAUUGAGCAUCA
B17: chr20:11926050:11926151:+|3pUTR|ENSG00000132640|msi1|total|mutant (ssRNA)
RNA: GGGAGUUCUACAGUCCGACGAUCAUGAAAUGGAAUGAAGGCUAAUAUGCUUGCUUUAUUUACUUUUGUAAUCUUGGAUUUUGCCGCUUUUAAAACCCGAAACCAUUGUUCUAACAAAGCAGGCAACUUUAUUCUAUAAACACACAACAGAGGAUUGAGCAUCA
B18: ENSG00000066933:stop:overlap|stop_codon|ENSG00000066933|stop_codon|NA|stop_codon (ssRNA)
RNA: GGGAGUUCUACAGUCCGACGAUCAUAGCUCAGAGAAUUUGAAUAUGGAGUCUGAAUAUGCUAUCUCUGAGAAAUCAGAAGCUUAGCCCUUAGCUCCCUGAAGACAGCUGGCAAGUCUGAACCUUCCAGCAAGUUGCGAAAGCACAACAGAGGAUUGAGCAUCA
B19: chr3:10101824:10101929:+|3pUTR|ENSG00000144554|unk|FALSE|unique (ssRNA)
RNA: GGGAGUUCUACAGUCCGACGAUCAAAAUCUCUGAGUCAUGAUUCUGGACUUUGGGAGCUAGUUUUGAAACUCUGAUUUAUUGUAGAACUUAGGCUUGUACCAAUUUUACAAAUAAAUUCUGUUCUAAGUUCUGCCUCAGUUGCCAACAGAGGAUUGAGCAUCA
B20: chr10:92030471:92030572:+|3pUTR|ENSG00000095564|unk|FALSE|unique (ssRNA)
RNA: B14 RNA with C50U, C51A, C76U, C77A, C83U, C84A, C101U, C102A
B21: chr20:11926050:11926151:+|3pUTR|ENSG00000132640|msi1|FALSE|unique (ssRNA)
RNA: B17 RNA with C83U, C84A, C96U, C97A
B22: ENSG00000107863:be:win_551|CDS|ENSG00000107863|bound_else_gene|NA|bound_elsewhere_windowed (ssRNA)
RNA: GGGAGUUCUACAGUCCGACGAUCAAGGCAACGAAGCUUAUAGCGGCAAUGCCCGCAAUAUACCUGAACCUCCACCAAUCUGCUAUCCCUGGCUGCCAUCUGCCCCAUCAGCCAUGGCACAGCCAGUUGAAAUAUCUCCUCCUGCAACAGAGGAUUGAGCAUCA
B23: chr8:65707876:65707977:+|CDS|ENSG00000066855|unk|FALSE|unique (ssRNA)
RNA: GGGAGUUCUACAGUCCGACGAUCCCUGCUGCCCUCAUAGCAGAGGCUCUGAAAAAGAAAUUUGCUUAUCGGUAUCGAAGUGAUAGCCAAGAUGAAGUUGAAAAAGGAAUUCCAAAGUCUGAAUCAGAGGCCACCUCAGAGAGACAACAGAGGAUUGAGCAUCA
B24: chr4:124666837:124666938:-|3pUTR|ENSG00000151458|msi1|FALSE|unique (ssRNA)
RNA: B16 RNA with C58U, C59A, C61U, C62A, C66U, C67A, C83U, C84A, C107U, C108A
B25: chr1:235448940:235449205:-|3pUTR|ENSG00000162885|unk|FALSE|unique (ssRNA)
RNA: GGGAGUUCUACAGUCCGACGAUCAAUAGAGAAUUCCAUUAAAACUAGUCUUAUGACAGAUAUUAACUGUGUUCAGAUUUUAUUAGGCUAGCUAGUUUCUUUCUAUUUAAUAUUUAAAUCUUAUCAUGAAAUGCAGUGAUGAGCCAACAGAGGAUUGAGCAUCA

The target of this experiment is MSI1 full-length (mouse, UniProt Q61474 1-362). Nature of the experiment: nsRBNS (natural sequence RNA bind-n-seq); RBNS binding buffer (assumed for nsRBNS): 25 mM Tris pH 7.5, 150 mM KCl, 3 mM MgCl2, 0.01% Triton X-100, 500 ug/ml BSA, 20 U/ml SUPERase-In, 4 C; UNK is unkempt and MSI1 is Musashi-1; names of the RNAs are library labels; protein concentration not given here; high values mean tight binding.
MSI1 full-length, sequence (Q61474 whole entry): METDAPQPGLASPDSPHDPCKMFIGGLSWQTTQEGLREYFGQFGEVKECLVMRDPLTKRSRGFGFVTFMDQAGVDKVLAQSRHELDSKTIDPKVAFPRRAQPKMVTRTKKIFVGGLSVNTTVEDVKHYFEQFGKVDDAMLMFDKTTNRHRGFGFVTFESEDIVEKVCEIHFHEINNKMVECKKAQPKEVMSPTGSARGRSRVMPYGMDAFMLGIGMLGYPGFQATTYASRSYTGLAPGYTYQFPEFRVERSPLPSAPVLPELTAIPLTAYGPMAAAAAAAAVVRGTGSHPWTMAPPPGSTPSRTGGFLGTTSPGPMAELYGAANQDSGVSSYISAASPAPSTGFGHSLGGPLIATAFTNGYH
B1: the binding signal stood at 0.305 enrichment R. As to B2, the binding signal was determined as 0.831 enrichment R. Then B3, with 0.468 enrichment R. Then B4, with 1.15 enrichment R. Regarding B5, the binding signal was found to be 26.6 enrichment R.

B6 displayed a binding signal of 43.1 enrichment R. B7 gave a binding signal of 1.51 enrichment R.

As for B8, the binding signal stood at 3.32 enrichment R. Then B9, with 0.339 enrichment R.

Molecule B10 gave a binding signal of 0.782 enrichment R. On to B11, for which the binding signal worked out at 0.38 enrichment R. Then B12, with 0.363 enrichment R. For the molecule B13, the binding signal was determined as 1.31 enrichment R. B14 had a binding signal of 27.9 enrichment R.

Take B15: the binding signal was 0.958 enrichment R. Then B16, with 0.225 enrichment R; and B17, with 0.37 enrichment R; and B18, with 16.9 enrichment R. Then B19, with 0.376 enrichment R; and B20, with 39.5 enrichment R; and B21, with 1.07 enrichment R. Then B22, with 0.51 enrichment R; and B23, with 0.29 enrichment R; and B24, with 23.2 enrichment R. In turn, B25 showed a binding signal of 13.3 enrichment R.
